CYP2C9 inh: blocks human cytochrome P450 2C9; P11712; CYP2C9 Supersomes, luciferin-H conversion, luminescence; inhibition, % at 5 µM; 96,000 compounds, 20% hits; AID 777;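 active = blocking of liver enzyme CYP2C9 beyond about 50% at 5 µM, limit read from the data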
CYP2C19 activ: increases human CYP2C19 enzyme activity | P33261 | recombinant CYP2C19, luciferin-H EGE luminescence; stronger effect = higher value; 0 = fully inhibited enzyme, 1 = untreated enzyme | activation factor at 5 µM | 96,000 tested, under 10 active;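 active = activation factor of at least 2 at 5 µM in the primary screen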
Target sequence (P33261 whole entry, looked up): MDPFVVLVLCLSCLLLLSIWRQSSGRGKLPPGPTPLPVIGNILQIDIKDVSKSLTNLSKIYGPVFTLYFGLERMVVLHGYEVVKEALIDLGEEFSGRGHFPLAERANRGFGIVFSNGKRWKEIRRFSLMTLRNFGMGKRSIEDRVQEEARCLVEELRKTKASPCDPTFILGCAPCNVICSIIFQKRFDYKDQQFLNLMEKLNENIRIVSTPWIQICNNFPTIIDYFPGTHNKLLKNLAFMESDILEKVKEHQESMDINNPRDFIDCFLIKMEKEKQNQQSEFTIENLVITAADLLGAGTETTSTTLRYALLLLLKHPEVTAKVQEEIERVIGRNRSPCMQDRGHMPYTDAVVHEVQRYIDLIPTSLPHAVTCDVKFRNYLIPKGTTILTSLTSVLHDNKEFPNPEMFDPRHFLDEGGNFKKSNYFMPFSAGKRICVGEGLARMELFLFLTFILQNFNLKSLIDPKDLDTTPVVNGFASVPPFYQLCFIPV
CYP2C9 act: activators of human CYP2C9 | P11712 | recombinant CYP2C9, luciferin-H conversion, luminescence; stronger effect = higher value; factor 1 = untreated enzyme, 0 = blocked | activation factor at 5 µM | 96,000 compounds, 1.4% hits;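 active = activation factor of 2 or more for CYP2C9 at a 5 µM dose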
CYP2C19 inh: inhibitors of human CYP2C19 | AID 778 | inhibition, % at 5 µM | CYP2C19 Supersomes, luciferin-H EGE luminescence, 30 min | 96,000 compounds, 21% hits;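 active = CYP2C19 inhibition above a set limit at 5 µM in the primary screen, cut at about 50% in these data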
PLAP act: activates human placental alkaline phosphatase; activation fold at 20 µM; 96,000 compounds, 1.2% hits; P05187; AID 696; purified PLAP enzyme, luminescent substrate read-out; stronger effect = higher value; in the data active = activation fold above about 2
Large screens that a line does not name were inactive. The list is not random: actives were taken first. Their share in the collection is about 31%.

O=C(NCC1CCCO1)c1onc(CSc2cccc3ccccc23)c1C(=O)O (centres undefined)	CYP2C9 inh 82
CC1(C)Cc2c(cnn2-c2ccccc2)C(=O)/C1=N\NC(=O)c1ccccc1O	CYP2C19 inh 51
CCOc1ccc(/C=N/NC(=O)c2ccc(Cn3cc([N+](=O)[O-])cn3)o2)cc1	CYP2C9 inh 59
CCSc1nnc(NC(=O)C2Cc3ccccc3CN2C(=O)c2ccco2)s1 (centres undefined)	CYP2C9 inh 53
CCCCCCOC(=O)C(C#N)c1nc2ccccc2nc1N1CCCCC1 (centres undefined)	none
COc1ccc(OC)c(S(=O)(=O)N2CCC(C(=O)N3CCN(Cc4ccccc4)CC3)CC2)c1	CYP2C9 inh 55
Cc1cc2ccccc2c(=O)n1CC(=O)NCC(=O)N1CCN(c2ccccc2)CC1	CYP2C9 act 2.4
COCCNC(=O)c1cc(-c2ccccc2OC)on1	CYP2C9 act 2.6
COc1ccc2[nH]c(=O)c(CN(C(=O)c3ccccn3)C3CCCCC3)cc2c1	CYP2C9 inh 63
O=C(NCc1cccnc1)C1c2ccccc2C(=O)N1C1CCCC1 (centres undefined)	CYP2C19 inh 75
Cc1ccc(-n2nnnc2SCC(=O)N2CCc3ccccc3C2)c(C)c1	CYP2C9 act 2
CC1CCC(C(=O)NC(C(=O)NCCN2CCC(C)CC2)C(C)C)CC1 (centres undefined)	none
Cn1c(C(=O)N2CCN(c3nc4ccccc4s3)CC2)cc2sccc21	none
COc1ccccc1N(CC(=O)NCc1cccnc1)S(C)(=O)=O	none
Cc1ccc(NC(=O)O/N=C2\CCCCC2c2ccc([N+](=O)[O-])cc2[N+](=O)[O-])cc1 (centres undefined)	CYP2C9 inh 82.1
O=C(NNC(=O)c1ccccc1Br)c1cccc(Cl)c1	CYP2C9 act 3.1
O=C1CC(=C(c2ccccc2)c2ccccc2)C(=O)N1CCCCN1CCN(c2cccc(Cl)c2)CC1	CYP2C9 inh 66
CCC(C)(C)NC(=O)C(c1cccn1C)N(C(=O)Cn1nnc2ccccc21)c1ccccc1OC (centres undefined)	none
CC(c1ccco1)N(C(=O)CSc1ccc(Br)cc1)c1ccccn1 (centres undefined)	CYP2C9 inh 90, CYP2C19 inh 98
COc1cc(-c2nc3oc4ccccc4c(=O)c3c(=O)n2Cc2ccco2)cc(OC)c1OC	none
C=CCn1c(-c2cccc(Cl)c2)n[nH]c1=S	none
Cc1nc2nc(-c3cccs3)cn2nc1C	CYP2C19 inh 61.9
O=C(Nc1c(F)cccc1F)c1ccc(-n2cncn2)nc1	CYP2C19 inh 93
Cc1nc2ccccc2n1S(=O)(=O)c1ccc(S(=O)(=O)N2CCCCCC2)cc1	none
COc1ccc(CCNc2oc(COc3ccccc3)nc2C#N)cc1	CYP2C9 inh 70
Cc1coc(NC(=O)CSc2nc(-c3ccncc3)cc(C(F)(F)F)c2C#N)n1	none
O=C(C1CCN(S(=O)(=O)c2ccccc2)CC1)N1CCOCC1	none
O=c1cc(-c2ccccc2)[nH]n1-c1nc2ccccc2[nH]1	CYP2C9 inh 56, PLAP act 2.1
O=C(NC1CCCCC1)N1CCN(c2ncccn2)CC1	CYP2C19 inh 59.6
CC(C)(C)SCCNS(=O)(=O)c1ccccc1	none
CCOC(=O)C1=C(C)OC(N)=C(C#N)C1c1cc(C)sc1C (centres undefined)	CYP2C19 inh 92
O=C(CSc1nc2cc(Cl)ccc2s1)N1CCCc2ccccc21	CYP2C9 inh 62
Cc1[nH]c(=O)[nH]c(=O)c1S(=O)(=O)N1CCN(c2cccc(Cl)c2)CC1	none
Cc1cc(S(=O)(=O)N(Cc2ccc(F)cc2)CC2CCCO2)ccc1-n1cnnn1 (centres undefined)	CYP2C19 inh 56.3
CSc1ccc2[nH]c(=O)cc(C)c2c1	none
Cc1nn(-c2ccccc2)c(Oc2ccc(F)cc2)c1/C=N/n1cnnc1	CYP2C9 inh 60, CYP2C19 inh 56
Cn1c(-c2ccc3c(c2)OCO3)cnc1NCc1ccc(Cl)cc1	CYP2C9 inh 98.6, CYP2C19 inh 66.5
COc1ccccc1CNc1ccc(C(=O)O)cc1	none
Cn1cc(S(=O)(=O)N2CCN(C(=O)c3ccco3)CC2)c(=O)n(C)c1=O	none
CC(C)n1c(SCCCc2ccccc2)nc2c1c(=O)[nH]c(=O)n2C	none
O=C(NC1(C(F)(F)F)NC(=O)N(c2ccc(F)c(Cl)c2)C1=O)c1ccncc1 (centres undefined)	CYP2C9 inh 98, CYP2C19 inh 82
Cn1c(SCc2nnc(-c3ccccc3Br)o2)nc2sc3c(c2c1=O)CCC3	CYP2C9 inh 94, CYP2C19 inh 77
Cc1cc(NO)nc(-c2ccc(Br)cc2)n1	none
CCN(CC)S(=O)(=O)c1cccc(-c2nnc(SCc3nnc(-c4cccs4)o3)n2N)c1	CYP2C9 inh 76, CYP2C19 inh 58
CN(CC(=O)N1CCc2ccccc21)S(=O)(=O)c1cccc2cccnc12	none
COc1ccc(S(=O)(=O)Nc2ccccn2)cc1OC	none
CC(C)(C)OC(=O)NNC1CC(=O)N(c2ccccc2F)C1=O (centres undefined)	none
CO/N=C(\c1nonc1N)N1CCN(c2ccc(Cl)cc2[N+](=O)[O-])CC1	CYP2C9 inh 76, CYP2C19 inh 77
CCc1ccc2c(c1)cc(CN(C(=S)Nc1ccc(Cl)cc1)C1CC1)c1nnnn12	CYP2C9 inh 78
CC(C)NC(=O)C1CC(=O)N(c2ccc(F)c(Cl)c2)C1 (centres undefined)	none
Cc1cc(C)c2c(c1)SC1=NC(c3ccccc3)(C(F)(F)F)NC(=O)N12 (centres undefined)	none
CC(C)(C)NC(=O)COC(=O)c1cc(S(=O)(=O)N2CCCCC2)ccc1N1CCOCC1	CYP2C9 inh 82.2, CYP2C19 inh 66.4
COc1cccc(C(=O)Nc2cc(C)ccc2NC(=O)COc2ccccc2)c1	none
O=C(CN1CCN(C2CCCCC2)CC1)c1ccc2cc[nH]c2c1	none
CCC(=O)Nc1ccc(S(=O)(=O)Nc2ncccn2)cc1	none
COc1ccc(N(C)S(=O)(=O)c2cccc(C(=O)Nc3ccc(-n4cnnn4)cc3)c2)cc1	CYP2C9 inh 84.6, CYP2C19 inh 70.0
